From PubChem BioAssay AID588726 (The Scripps Research Institute Molecular Screening Center, 2011)
The whole screen tested about 360,000 compounds, of which about 8,200 (2.3%) were called active. This is one part of a sample in which actives are shown more often than they occur. Values without a mark were called inactive. Rule as the data show it: active = inhibition above about 27%; inactive = the rest.

These molecules were tested against Fructose-bisphosphate aldolase (Mycobacterium tuberculosis (strain ATCC 25618 / H37Rv)) (UniProt P9WQA3) (assay: M. tuberculosis aldolase activity blockers – biochemical, fluorescence, strain H37Rv, primary screen (AID 588726;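 also: 0% = vehicle and 100% = reference inhibitor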)). Conditions: purified M. tuberculosis FBA, fluorescence read-out, at 1 µM, stronger effect = higher value.
Chain of Fructose-bisphosphate aldolase (Mycobacterium tuberculosis (strain ATCC 25618 / H37Rv)) (P9WQA3 whole entry, looked up): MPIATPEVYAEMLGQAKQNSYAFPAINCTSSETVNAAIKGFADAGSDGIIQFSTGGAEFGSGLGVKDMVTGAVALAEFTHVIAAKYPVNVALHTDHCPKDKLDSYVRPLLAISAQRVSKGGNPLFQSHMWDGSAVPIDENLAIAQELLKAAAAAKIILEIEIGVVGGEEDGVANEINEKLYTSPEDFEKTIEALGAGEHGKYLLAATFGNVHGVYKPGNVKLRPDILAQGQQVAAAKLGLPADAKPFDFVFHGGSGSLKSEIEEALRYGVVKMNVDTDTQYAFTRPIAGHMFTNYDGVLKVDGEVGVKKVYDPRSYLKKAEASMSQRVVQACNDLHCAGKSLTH

Compound | inhibition
CCOc1ccc(C(=O)Nc2c3c(nn2-c2ccccc2)CS(=O)(=O)C3)cc1 | 0.76%
CCOCCCNC(=O)c1c[nH]c2cc(C)ccc2c1=O | 4.52%
O=C1CC2(CCCCC2)Oc2ccc(OCC(=O)N3CCOCC3)cc21 | 49.5% (active)
COc1ccc(C2=Nc3cc(C)ccc3OC2)cc1 | 17.7%
COCCn1c(SCC(=O)N2CCCCCC2)nc2c(c1=O)SCC2 | -1.33%
Cn1c(-c2ccco2)nc2cc3ccccc3cc21 | 81.7% (active)
CCN1CCCC1Cn1cnc2c([nH]c3cc(OC)ccc32)c1=O (stereo unspecified) | 1.27%
c1ccc(Cc2c(-c3ccco3)nc3c4ccccc4ccn23)cc1 | 33.2% (active)
CN1C(=O)c2ccc(NC(=O)C3CCCCC3)cc2C1=O | 33.2% (active)
COc1cccc2sc3cc(NCC[C@@H]4CCCN4C)ccc3c(=O)c12 | 40.4% (active)
Cc1ccc(Cc2c(-c3ccccc3)nc3ccc(Cl)cn23)cc1 | -2.09%
COC(=O)C1C(=O)CC(C)(O)C(C(=O)OC)C1c1ccc2c(c1)OCO2 (stereo unspecified) | 0.24%
COc1ccc(Nc2oc(-c3ccccc3Cl)nc2C#N)cc1 | 14.5%
CCCCNC(=O)c1ccccc1NC(=O)C1=C(C)OCCS1 | 1.28%
COc1ccc(CNC(=O)c2c[nH]c3c(OC)cc(OC)cc3c2=O)cc1 | 34.8% (active)
CCN(C(=O)COC(=O)CCC(=O)c1cccs1)C1CCCCC1 | 4.65%
CC(C)n1c(-c2cccs2)nc2ccccc21 | 32.3% (active)
Cc1ccc2[nH]c3c(=O)n(Cc4ccccn4)cnc3c2c1 | 29.9% (active)
Cn1cnnc1Sc1ccc(CN2CCN(C3CCCC3)C(CCO)C2)o1 (stereo unspecified) | -0.65%
Nc1ccc(C(=O)OCC(=O)NC2CCS(=O)(=O)C2)cc1[N+](=O)[O-] (stereo unspecified) | -2.41%
COc1ccc(/C=C/C(=O)OCC(=O)Nc2cccc(Oc3ccccc3)c2)c(OC)c1 | -1.32%
COCCNC(=O)c1ccccc1-c1nc(-c2ccccc2Cl)no1 | 0.39%
O=C(NCc1ccco1)c1cccc(-c2ccc3nncn3c2)c1 | -0.68%
CCN(c1ccccc1)S(=O)(=O)c1ccc(NC(=O)C(C)(C)C)cc1 | 0.11%
CC(=O)NC1=NC(=O)CS1 | 3.59%
Cn1c(C(=O)NCCN2CCc3ccccc3C2)cc2c(=O)[nH]c3ccccc3c21 | 5.1%

Compound | inhibition
Cc1ccc(Cc2c(-c3ccco3)nc3ccc(Cl)cn23)cc1 | 6.29%
Cc1c(C(=O)Nc2cccc(Cl)c2)cn2c(nc3ccccc32)c1C#N | -0.2%
Cc1nc(COc2cc3oc(=O)cc(C)c3cc2Cl)cs1 | 27.6% (active)
COc1ccc(CCNC(=O)Cn2c(=O)n(CC3CCCO3)c(=O)c3ccccc32)cc1OC (stereo unspecified) | 4.02%
CC(=O)NCCC(=O)Nc1nc(C)c(Cc2ccc3c(c2)OCO3)s1 | -0.89%
C[n+]1ccc(C(=O)NCc2ccccc2)cc1 | 3.53%
N#Cc1c(N2CCCCC2)nc(N)c2c(N)nc(SCC(=O)O)cc12 | 29.2% (active)
Cc1ccc(C(=O)NC2CCN(C(=O)Nc3ccccc3Cl)CC2)cc1 | -1.09%
CCOC(=O)c1cc2cc(-c3c(C(=O)OCC)oc4cc(O)cc(O)c4c3=O)ccc2o1 | 0.2%
O=C(NCCN1CCOCC1)c1cc(-c2cccs2)nc2ccccc12 | 67.9% (active)
CCOCCCNC(=O)C(NC(=O)CNC(=O)c1ccccc1)c1ccc(OC)cc1 (stereo unspecified) | -0.07%
CCOc1ccc(C(=O)CCC(=O)NC2=NCCS2)cc1 | -2.69%
O=C1c2ccccc2-c2ccccc2NC1O (stereo unspecified) | -1.24%
C=CC(=O)Nc1ccc(Nc2ccnc(Nc3ccc(N4CCN(C)CC4)cc3)n2)cc1 | 3.07%
Cc1noc(C)c1CCC(=O)O | 1.72%
N#Cc1cccc(NC(=O)CCC2CCCC2)c1 | -3.71%
COc1ccc(C(=O)OCc2cc(=O)n3ccsc3n2)cc1F | -2.01%
Cc1sc2nc(-c3ccccc3F)oc(=O)c2c1C | -0.79%
CCOC(=O)C1CCCN(C(=O)CSc2nnc3nc(C)cc(C)n23)C1 (stereo unspecified) | 7.69%
Cc1ccc(S(=O)(=O)Nc2ccc(F)c(S(=O)(=O)N3CCOCC3)c2)cc1 | -0.06%
CCOc1ccc(OCC)c(-c2c(=O)n(OCc3ccc(Cl)cc3)c3ccccc3[n+]2[O-])c1 | -1.68%
COc1ccc(C)cc1NC(=O)c1[nH]c(C)c(C(C)=O)c1C | 0.08%
CN1C(=O)/C(=C\c2cc(Br)cs2)c2ccccc21 | 0.16%
Cc1cc(=O)[nH]c(SCc2ccc(Cl)cc2)n1 | 0.44%
COc1ccc(/C=C/C(=O)NC(=S)NN2CCCCC2c2cccnc2)cc1 (stereo unspecified) | 1.24%
